These compounds were tested against Glucose transporter (Leishmania mexicana) (UniProt O61059) (assay: ST_JUDE_LEISH: Cytotoxicity at 2uM final concentration against transgenic Leishmania Mexicana promastigotes LmGT2 that are glucose transport deficient and complemented with the L. Mexicana glucose transporter 2. Activity is measured by DNA content using SYBR green in vitro).
Type: functional

First: CN1CCCN(c2ccnc3cc4c(cc23)N(C(=O)c2ccc(C(F)(F)F)cc2)CC4)CC1
Second: Cc1ccc(NC(=O)c2ccnc(N3CCN(c4ccncc4)CC3)c2)cc1F
The inhibition of the first is higher: 7.79% for the first, 4.05% for the second.

First: COc1ccc2nccc([C@@H](O)CN3CCC(NCc4ccc5c(c4)oc(=S)n5C)CC3)c2c1
Second: COc1ccc(CNC2CCN(c3ccc(NC(=O)c4cccc(Cl)c4)cc3)CC2)cc1OC
The inhibition of the first is higher: 1.46% for the first, 0.61% for the second.

Compared with `COc1cccc(Nc2nnc(SCC(=O)NNC(=O)c3ccccn3)s2)c1`, `CCC(=O)Oc1ccc(NC(=O)c2cccc(OC)c2)cc1` is higher in inhibition: -1.42% for the first, 1.69% for the second.

Going from `Cc1cccc(-c2ccc3c(c2)CC(NCc2cccc(-n4ccnc4)c2)C3)c1` (stereo not given) to `Cc1ccc(NC(=O)c2cccc(CN3CCCN(Cc4cccc(O)c4)CC3)c2)cc1C`, the inhibition falls from 26.6% to 4.38%.

Compared with `Nc1nc2c(ncn2OC[C@H]2COP(=O)(O)CO2)c(=O)[nH]1`, `Nc1ccc2[nH]cc(C3CCN(CC4CCN(C(=O)/C=C/c5ccc(Cl)c(Cl)c5)CC4)CC3)c2n1` is higher in inhibition: -1.54% for the first, -0.49% for the second.

First: N#Cc1cccc(C(=O)NC2CCN(CCCCCNC(=O)/C=C/c3ccc(Cl)c(Cl)c3)CC2)c1
Second: O=[N+]([O-])c1cccc(CNCC2CCN(Cc3ccc(Cl)c(Cl)c3)CC2)c1
The inhibition of the first is lower: 7.61% for the first, 12.9% for the second.

Compared with `CN(C)CCCNc1ccnc2cc(Cl)ccc12`, `Cc1ccc(O)cc1Nc1ccnc2cc(-c3csc(CNCCN4CCOCC4)n3)ccc12` is higher in inhibition: -1.76% for the first, 1.37% for the second.

First: CN1CCc2cc(I)c(O)cc2C1Cc1ccccc1Cl (stereo not given)
Second: O=C(N[C@@H](Cc1ccccc1)C(=O)NCCN1CCOCC1)c1ccc(O)c(-c2ccc(Cl)c(Cl)c2)c1
The inhibition of the first is lower: 2.59% for the first, 4.35% for the second.

First: CC(C)(C)OC(=O)N[C@@H](CS(=O)(=O)CCNC(=N)COCc1ccccc1)C(=O)OC(C)(C)C
Second: Cc1cccc(CNc2nc(C)cc(NCCC(=O)NCCOc3ccccc3)n2)c1
The inhibition of the first is higher: 5.74% for the first, -0.13% for the second.

First: COc1cccc(C(=O)NC(c2ccccc2OC)c2cc(Cl)c3cccnc3c2O)c1 (stereo not given)
Second: CCOc1cc(C(=O)Nc2cccnc2)ccc1-c1nc2cc(Cl)c(Cl)cc2[nH]1
The inhibition of the first is higher: 0.13% for the first, -0.85% for the second.

Compared with `CC1(C)N=C(N)N=C(N)N1OCCCCON1C(N)=NC(N)=NC1(C)C`, `COc1ccc(CNc2nc(NCCc3ccccc3)c3cc(OC)c(OC)cc3n2)cc1OC` is lower in inhibition: 3.76% for the first, 2.54% for the second.

Going from `O=C(Nc1ccc(C(=O)OCC2CCCN3CCCCC23)cc1)c1ccc([N+](=O)[O-])cc1` (stereo not given) to `CN1CCN(c2ccc(-c3cccc(NC(=O)c4cccc([N+](=O)[O-])c4)c3)nn2)CC1`, the inhibition rises from 0.99% to 1.84%.

`CC(CNC(=O)c1cc2c(Cl)cc(Cl)cc2[nH]1)CNc1cc(=O)c2ccccc2[nH]1` (stereo not given) gave an inhibition of 2.08%.
